Assay outcomes as filed in PubChem BioAssay.
SARS PLP yeast = SARS-CoV PLP inhibition in yeast; S. cerevisiae expressing SARS-CoV PLpro, growth rescue; 330,000 compounds, 0.19% hits; Potency, µM (doses to about 32.9 µM), for the others: at the highest dose activity, positive = growth rescue, hits mostly activators; also: potency is read from the fitted curve at half-maximal effect; 0% is about no effect; nearly all actives have a fitted effect of over 55% in size
CHX counter = counter-screen for Shiga toxin inhibitors: cycloheximide protein synthesis inhibition | AID 2314 | max response, % | cell reporter, cycloheximide protein synthesis inhibition counterscreen | 300,000 compounds, 12% hits; in the data active = max response mostly above about 13%, no sharp cut-off; inactive = mostly below about 14%; also: read at 38.3 µM for the half of the compounds with a filed dose; 0% is about no effect
TbPYK inhibitor = inhibitors of Trypanosoma brucei pyruvate kinase; Q57TT1; TbPYK enzyme, Kinase-Glo Plus ATP luminescence, 45 min; Potency, µM (highest dose often 76.8 µM), without a hit: at the top dose activity, negative = inhibition, hits mostly inhibitors; 410,000 compounds, 0.12% hits; active = well fitted curve in the direction sought with a large enough effect; an effect the other way counts as inactive or inconclusive; also: potency is read from the fitted curve at half-maximal effect; % is scaled to controls: 0 for no effect and ±100 for the full control effect; nearly all actives have a fitted effect of over 50% in size
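Glycolytic pyruvate kinase of T. brucei was incubated with substrate, test compound and 130 uM ADP for 45 minutes at room temperature. Luminescent Kinase-Glo Plus signal was measured after 10 minutes.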
Shiga inhibitor = inhibitors of Shiga toxin in Vero cells. Vero cells, Shiga toxin protein synthesis inhibition reporter. 290,000 compounds, 9.2% hits. inhibition, % at 38.7 µM; in the data active = inhibition mostly above about 28%, no sharp cut-off; inactive = mostly below about 43%; also: 0% is about no effect
LmPK inhibitor = blocks Leishmania mexicana pyruvate kinase activity | AID 1721 | 290,000 compounds, 0.37% hits | Q27686 | purified LmPK, Kinase-Glo ATP luminescence, 1 h | Potency, µM (top dose mostly 57.5 µM), without a hit: at the top dose activity change, negative = inhibition, most hits filed as inhibitors; active = well fitted curve in the direction sought with a large enough effect; an effect the other way counts as inactive or inconclusive; also: potency is read from the fitted curve at half-maximal effect; % is scaled to controls: 0 for no effect and ±100 for the full control effect
Target sequence (Q27686 whole entry, looked up): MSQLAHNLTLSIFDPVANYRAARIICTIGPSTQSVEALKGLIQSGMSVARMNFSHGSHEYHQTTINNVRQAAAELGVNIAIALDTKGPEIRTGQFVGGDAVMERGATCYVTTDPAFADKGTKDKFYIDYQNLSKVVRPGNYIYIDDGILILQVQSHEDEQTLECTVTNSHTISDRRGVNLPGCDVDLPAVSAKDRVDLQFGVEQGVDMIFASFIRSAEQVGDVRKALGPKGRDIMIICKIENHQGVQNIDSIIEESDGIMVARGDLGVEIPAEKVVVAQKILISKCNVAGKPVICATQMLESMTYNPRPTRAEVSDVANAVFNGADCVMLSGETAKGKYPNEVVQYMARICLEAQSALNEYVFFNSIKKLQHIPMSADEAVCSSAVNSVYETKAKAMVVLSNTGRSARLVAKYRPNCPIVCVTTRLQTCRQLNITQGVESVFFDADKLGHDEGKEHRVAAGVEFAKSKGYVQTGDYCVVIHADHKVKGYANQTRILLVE
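Purified LmPK (0.1 nM) with 0.5 mM PEP and 0.1 mM ADP in imidazole buffer pH 7.2 with MgCl2/KCl, 1 h at room temperature. ATP formed was read by luciferase luminescence and normalized to no-enzyme and uninhibited controls.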
NS1 inh = influenza NS1 inhibition. 270,000 compounds, 0.4% hits. Potency, µM (doses to about 46.1 µM), for inactives: top-dose activity, positive = more growth; also: potency is read from the fitted curve at half-maximal effect; actives are rising curves; nearly all actives have a fitted effect of over 50% in size
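Growth recovery, yeast-based: influenza A NS1 expressed in S. cerevisiae causes slow growth, and suppressors are detected by OD600. The parent strain without NS1 is used as positive control.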
* marks the source's active call; other numbers are inactive results; ? = inconclusive; nt = no result given. The sample as a whole holds a higher share of hits than the screen did. Unless noted, calls follow the shape of the full dose curve.

SMILES | SARS PLP yeast | CHX counter | TbPYK inhibitor | Shiga inhibitor | LmPK inhibitor | NS1 inh
CC1=NN(C(N)=S)C(=O)C1N=Nc1ccc(C)c(Br)c1 (stereo not drawn) | -2.6% | 36.1* | -0.5% | 59.2* | -2.4% | -50.9%
Cc1ccnc(NC(=O)Cc2ccc(-c3ccccc3)cc2)c1 | -4.9% | 72.2* | 0.0% | 79.6* | -3.6% | 9.4%
Cc1cc(=O)oc2cc(NC(=O)COc3ccccc3[N+](=O)[O-])ccc12 | -2.8% | nt | 0.0% | nt | nt | nt
Cc1ccc(C(NC(=O)N2CCCC2)C(Cl)Cl)cc1F (stereo not drawn) | -5.2% | 7.8 | -2.6% | 30.5 | 1.6% | nt
Cc1ccc(-n2nc3ccc(NC(=O)C(C)C)cc3n2)cc1 | -1.4% | 54.2* | -4.9% | 118.8* | -0.1% | -1.5%
COC1=CC(=O)OC(/C=C/c2ccccc2)C1 (stereo not drawn) | 10.6% | 23.0* | -4.9% | 46.6* | -2.6% | -2.2%
CCOc1ccc2nc(NC(=O)C3CCCN(S(=O)(=O)c4c(C)noc4C)C3)sc2c1 (stereo not drawn) | -1.8% | 25.4* | -3.2% | 28.1* | 0.7% | -74.7%
COc1ccc(Br)c(Cn2c(C)c(C(=O)NCc3ccc4c(c3)OCCO4)sc2=O)c1 | nt | nt | 4.0% | nt | nt | nt
COc1ccc(-c2noc(-c3ccc(Cl)cc3[N+](=O)[O-])n2)cc1OC | -3.6% | 16.3* | -17.6% | 15.6 | 0.7% | 13.9%
COc1ccc(Cl)cc1-c1n[nH]c(=S)n1C | 12.6% | -3.8 | ? | -14.5 | -17.3% | 12.0%
COc1ccc(OCc2cc(C(=O)NC(C)c3cnn(C)c3)no2)c(Cl)c1 (stereo not drawn) | 2.6% | 38.3* | 2.1% | 46.6* | 1.6% | -21.9%
O=C(CN1C(=O)/C(=C/c2cccc(Br)c2)SC1=S)NCCCN1CCOCC1 | 24.5% | 8.3 | 2.4% | 16.0 | 0.6% | 8.8%
O=[N+]([O-])c1cccc(CNCc2ccccc2)c1 | 0.9% | 8.0 | -4.7% | 18.1 | 1.0% | -2.1%
Cc1ccc(CN(Cc2ccco2)C(=O)c2cccc(C)c2)cc1 | nt | nt | 0.5% | nt | nt | nt
COc1cccc(-c2nnc3n2N=C(c2ccc(OC)cc2OC)CS3)c1 | nt | 12.1 | nt | -5.1 | nt | nt
O=C(Nc1ccccc1C(F)(F)F)C1CCN(C(=O)c2cccs2)CC1 | 1.5% | -2.8 | 0.7% | 1.1 | -2.0% | -0.6%
COC(=O)c1c(-c2ccc(N(C)C)cc2)oc2c1C(OC)CCC2 (stereo not drawn) | nt | nt | -10.0% | nt | nt | nt
Cc1ccc2c(c1)-c1nc(-c3ccc4c(c3)NC(=O)CO4)cc(-c3ccc(Cl)cc3)c1CO2 | nt | nt | 0.8% | nt | nt | nt
O=C1/C(=C\c2ccc(O)cc2)SC(=S)N1/N=C/c1ccc(O)cc1 | -0.7% | 12.4* | 0.9% | 26.1 | -9.2% | 0.9%
CC(Oc1cccc(Br)c1)C(=O)NNC(=O)CCNC(=O)c1ccccc1Cl (stereo not drawn) | -7.1% | nt | 0.9% | nt | nt | nt
Cc1ccccc1-c1nc(-c2ccc(NC(=O)c3cccs3)cc2)no1 | 0.5% | 46.0* | 4.5% | 82.4* | -10.9% | -21.8%
CC(C)c1ccc2oc(-c3ccc(N)cc3)nc2c1 | 0.6% | 41.6* | -2.9% | 117.2* | -14.1% | 22.8%
N#CC(C#N)=Cc1c(N2CCN(c3ccccc3)CC2)nc2ccccn2c1=O | -2.8% | 33.1* | 2.6% | 82.3* | 1.1% | 3.5%
O=C(Nc1ccccc1)N(C1=NCCCCS1)c1cccc2ccccc12 | -2.0% | 45.8* | -11.8% | 76.0 | -10.1% | -9.2%
CSCC[C@H](NC(=O)[C@H](Cc1ccccc1)NC(=O)[C@H](Cc1cnc[nH]1)NC(=O)CNC(=O)[C@@H](NC(=O)[C@H](C)NC(=O)[C@H](Cc1c[nH]c2ccccc12)NC(=O)[C@H](CCC(N)=O)NC(=O)[C@@H]1CCCN1C(=O)[C@@H](NC(=O)[C@@H]1CCC(=O)N1)C(C)C)C(C)C)C(N)=O | nt | -6.9 | nt | -4.7 | nt | nt
SMILES | SARS PLP yeast | CHX counter | TbPYK inhibitor | Shiga inhibitor | LmPK inhibitor | NS1 inh
CCN(Cc1ccccc1)C(=O)Cn1c(=O)oc2cc(S(=O)(=O)N3CCCCCC3)ccc21 | nt | nt | -7.4% | nt | nt | nt
Cc1cc(=O)[nH]c(SCC(=O)c2ccc(C(C)C)cc2)n1 | -4.4% | 33.6* | 5.5% | 31.9* | 2.8% | -11.4%
CC(C)Sc1nc(N)c2c3c(sc2n1)CN(C)CC3 | -4.4% | 15.6* | 4.8% | 20.7 | -3.2% | 5.6%
CCN(CC(=O)Nc1ccc2c(c1)OCCO2)Cc1cc(=O)oc2c(C)c(C)ccc12 | 6.0% | 9.1* | -5.2% | -3.7 | 1.2% | -74.1%
CC(C)C[C@@H]1Cc2[nH][nH]c(=O)c2[C@H](C(C)C)O1 | nt | nt | 2.0% | nt | nt | nt
O=C1/C(=C\c2ccco2)CCC/C1=C\c1ccco1 | -27.5% | -1.6 | -16.4% | 10.2 | 3.9% | 15.7%
CCOC(=O)c1nn(-c2ccc(C)cc2)cc1O | 0.5% | 54.9* | -6.9% | 76.2* | -1.8% | -1.9%
CCCc1cc(=O)oc2cc(C)cc(OCC(=O)Nc3ccccn3)c12 | -6.9% | 20.1* | -2.2% | 11.1 | -2.7% | 5.7%
Cc1ccc(C(=O)Nc2nnc([C@H]3C[C@H](O)[C@@H](CO)O3)s2)cc1 | nt | nt | 3.0% | nt | nt | nt
CCOc1cccc2cc(-c3nnc(NCc4ccco4)s3)c(=O)oc12 | 2.3% | 22.6 | -2.8% | 40.4* | -3.2% | -0.6%
COCCNc1ncnc2c1ncn2[C@H]1CN(Cc2ccc(-c3ccccc3)cc2)C[C@@H](CO)O1 | nt | nt | 5.3% | nt | nt | nt
CC1CCCCN1CCCNC(=O)c1sc2ncccc2c1-n1cccc1 (stereo not drawn) | nt | nt | 3.2% | nt | nt | nt
O=C1c2ccc3c4c(ccc(c24)C(=O)N1CCCCO)C(=O)N(CCCCO)C3=O | 7.9% | 34.2* | -1.5% | 72.1* | 0.6% | nt
Cc1nccc(-c2cc(-c3ccc(Cl)cc3Cl)no2)n1 | 0.4% | 36.0* | 1.0% | 96.5* | -25.5% | -0.8%
c1ccc(Oc2ccccc2-c2cc(NCCc3cccnc3)n3nccc3n2)cc1 | nt | nt | 6.2% | nt | nt | nt
Cc1ccnc(SCC(=O)NC2CCCCCC2)n1 | 1.9% | 11.6 | -0.9% | 11.7 | 0.0% | 11.6%
C[C@H](Cn1cnc2c(N)ncnc21)OCP(=O)(O)O | nt | nt | 2.4% | nt | nt | nt
COC(=O)c1ccc(-n2c(C)cc(C(=O)CSc3cccc[n+]3[O-])c2C)cc1 | 2.0% | 4.7 | -4.4% | -23.2 | -13.4% | nt
O=C(Nc1ccc(-c2noc(-c3ccccc3F)n2)cc1)c1cccs1 | 3.5% | 45.9* | -10.9% | 71.3* | -6.5% | -8.2%
Cc1ccccc1CSc1nc2ccccc2c(=O)[nH]1 | 6.9% | -3.6 | -1.7% | -6.3 | 0.5% | 9.0%
CCCCNC(=S)N/N=C/c1cccc(OCC)c1O | 0.8% | 11.5 | -4.0% | 30.5* | -3.0% | -7.7%
COc1cccc(/C=N/NC(=S)NCCc2ccccc2)c1OC | -1.0% | -1.3 | 2.2% | 47.8 | 0.2% | -5.4%
C/C(CC(=O)Nc1cc(C)ccn1)=N\NC(=O)C(=O)Nc1cccc(C)c1 | -22.5% | 26.4* | -15.1% | 32.5 | -3.7% | 1.0%
Cc1ccc(N/N=C2\CC(=O)c3ccccc32)cc1Cl | -0.4% | 12.6* | nt | 37.4 | -11.3% | -5.3%
O=C(/C=C/c1ccc(F)cc1)NC(=S)Nc1ccccc1 | 0.0% | 12.6 | 17.3% | 34.1* | 2.1% | 2.6%
Cc1cc2cc(C(c3nnnn3CC3CCCO3)N3CCCc4ccccc43)c(=O)[nH]c2cc1C (stereo not drawn) | -2.0% | 12.3* | -0.8% | 12.7 | -4.7% | 5.01µM*
CC(=O)c1c(C)[nH]c(C(=O)Nc2ccccc2Cl)c1C | nt | 18.9 | 0.5% | 46.4* | -5.5% | -10.7%
C/C=C1\NC(=O)[C@H]2CSSCC/C=C\[C@H](CC(=O)N[C@H](C(C)C)C(=O)N2)OC(=O)C(C(C)C)NC1=O (stereo partly drawn) | nt | nt | 2.1% | nt | nt | nt
